Structures are written as SMILES. Where “and” joins values, the source holds several entries; their conditions need not be identical. Equal values may be shown once. Inconclusive results are not listed. Calls of active or inactive are those of the source. Unless noted, calls come from the whole dose curve; as a rule, active = well fitted curve in the direction sought with a large enough effect; inconclusive = small, poorly fitted or top-dose-only effect, or another doubt; inactive = no such curve, though single readings can be large; an effect the other way counts as inactive or inconclusive.

The subject of test [1] is Zika virus NS2B-NS3 protease (linked construct). Nature of the test: Primary screen NINDS Rhodamine qHTS for Zika virus inhibitors (AID 1347160). Note: nearly all actives have a fitted effect of over 55% in size. The procedure, abridged:
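Aprotinin served as in-plate control. Conditions: 25 nM linked NS2B-NS3, pH 8.0 Tris buffer, titrated compounds, 15 min preincubation and 15 min reaction with 1.5 microM Rhod110 substrate at room temperature.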

Test [2] has as its target Calcium and integrin-binding protein 1 (Homo sapiens) (UniProt Q99828). Description: Primary qHTS for Identification of Calcium Integrin Binding Protein 1 (CIB1) Competitor (AID 1508620).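 Note: GST tagged CIB1 binding a fluorescein labelled alphaIIb integrin peptide tracer; top concentration of the series differs between compounds; % is set by controls: 0 for no effect and ±100 for the full control effect.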 The procedure, abridged: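 CIB1-GST (1 uM final) and compound incubated 15 min at room temperature before adding FITC-alphaIIb peptide tracer (100 nM final). Competition for binding read by fluorescence polarization (ex 480, em 540) after another 15 min at room temperature.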
(Quantitative high-throughput screening tests each substance at several concentrations.)

The nature of test [3]: Primary qHTS for inhibitors of nuclear receptor binding SET domain protein 2 (NSD2) in an isogenic RCH-ACV NSD2 p.E1099K mutant (9B) (AID 1645876). Note: nearly all actives have a fitted effect of over 70% in size. Note: potency is the fitted concentration of half-maximal effect.
A short description of test [4]: Primary qHTS for inhibitors of nuclear receptor binding SET domain protein 2 (NSD2) in an RCH-ACV wild type WT cells (2C) (AID 1645877). Note: nearly all actives have a fitted effect of over 70% in size. Note: potency is the fitted concentration of half-maximal effect.
The target in test [5] is Glutathione peroxidase 1 (Homo sapiens) (UniProt P07203). Nature of the test: Primary qHTS Assay for Inhibitors of Recombinant Selenoprotein Glutathione Peroxidase 1 (GPX1) (AID 1845191). Note: nearly all actives have a fitted effect of over 65% in size. The procedure, abridged: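 NADPH consumption tracked by fluorescence at 340/450 nm between t=0 and t=15 min, room temperature. Final mix: 10 nM GPX1, 100 nM glutathione reductase, 1 mM GSH, 0.5 mM NADPH, 0.5 mM cumene hydroperoxide, 0.01% BSA; 30 min compound–enzyme preincubation.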
Glutathione peroxidase 1 (Homo sapiens), sequence (P07203 whole entry, looked up): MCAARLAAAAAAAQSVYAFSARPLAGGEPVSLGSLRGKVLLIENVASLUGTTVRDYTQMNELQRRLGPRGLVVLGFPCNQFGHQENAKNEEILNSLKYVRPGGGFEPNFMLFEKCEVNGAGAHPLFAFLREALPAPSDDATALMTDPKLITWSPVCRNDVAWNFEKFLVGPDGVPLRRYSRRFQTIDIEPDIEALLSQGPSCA

Test [6] addresses Phospholipid hydroperoxide glutathione peroxidase GPX4 (Homo sapiens) (UniProt P36969). Description: Primary qHTS Assay for Inhibitors of Recombinant Selenoprotein Glutathione Peroxidase 4 (GPX4) (AID 1845192). Note: nearly all actives have a fitted effect of over 65% in size. Conditions: outcome: dose series up to 50 µM unless noted. The procedure, abridged:
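NADPH consumption followed by fluorescence at 340/450 nm, t=0 and after 15 min at room temperature. Reaction started with cumene hydroperoxide (0.5 mM final) after 30 min compound–GPX4 preincubation; final 200 nM GPX4, 100 nM GR, 1 mM GSH, 0.5 mM NADPH.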

The target in test [7] is Luciferin 4-monooxygenase (Photinus pyralis) (UniProt P08659). Description: Primary firefly luciferase (FLuc) qHTS assay for identification of artifact compounds. (AID 1845220). Note: nearly all actives have a fitted effect of over 60% in size. In short, it runs like this: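 Compounds sat 15 min at room temperature with 10 uM luciferin and 10 uM ATP (pH 7.6 Tris acetate). Firefly luciferase (10 nM final) was then added, and luminescence was read 5 min later. Data normalized to no-enzyme and DMSO controls were Hill-fitted.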

In test [8] the test system is Nanoluciferase (engineered Oplophorus gracilirostris luciferase). Nature of the test: Primary Nanoluciferase (NLuc) qHTS assay for identification of artifact compounds. (AID 1845222).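 Note: 0% = DMSO and -100% = no enzyme.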 The procedure, abridged: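 Luminescence from secreted NLuc (filtered, 1:55-diluted S16 cell medium) read 5 min after Nano-Glo substrate; compounds preincubated 15 min, RT. Hill fits of inhibition normalized to DMSO and no-enzyme.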

The nature of test [9]: Primary redox qHTS assay for identification of artifact compounds. (AID 1845223).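 Note: 0% = DMSO and 100% = reference compound.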 The procedure, abridged:
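Redox-cycling detection via DTT (250 uM final) oxidation coupled to Amplex Red (25 uM)/HRP (250 mU/mL) in HBSS. 15 min preincubation plus 30 min after DTT, room temperature. Ex/Em 525/598 nm; 4-parameter Hill fit against DMSO and 10 uM DA3003.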

For the next test, the system named is C33A. Description: Primary qHTS to identify gynecologic anti-cancer compounds using libraries of approved drugs and bioactive compounds (AID 1345084). Note: nearly all actives have a fitted effect of over 55% in size. Note: potency is the fitted concentration of half-maximal effect. As to conditions: Gynecologic cancer cell panel viability, ATPlite luminescence, 48 h; series mostly up to 57.5 µM. The procedure, abridged:
(§1)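 Cells, 1,000 per well, were allowed to settle for 16 h at 37 C before compound addition. Five concentrations were tested for 48 h, and viability was read by ATPlite luminescence after 15 min at room temperature.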

Another test deals with CASKI. The description is as above. As to conditions: Gynecologic cancer cell panel viability, ATPlite luminescence, 48 h; series mostly up to 57.5 µM. In short, it runs like this:
as §1

A further test deals with Es-2. The description is as above. Conditions: Gynecologic cancer cell panel viability, ATPlite luminescence, 48 h; series mostly up to 57.5 µM. In short, it runs like this: as §1
Background: Cellular ATP, detected with luciferase, serves as a proxy for viable cell number.

The subject of the next test is HeLa. The description is as above. Conditions: Gynecologic cancer cell panel viability, ATPlite luminescence, 48 h; series mostly up to 57.5 µM. The procedure, abridged: as §1
The test system of the next test is Hek293T. Described as above. Conditions: Gynecologic cancer cell panel viability, ATPlite luminescence, 48 h, control line for the selectivity index; series mostly up to 57.5 µM. The procedure, abridged: as §1
The next test deals with JEG-3. The test is described as above. Conditions: Gynecologic cancer cell panel viability, ATPlite luminescence, 48 h; series mostly up to 57.5 µM. The procedure, abridged: as §1
A further test concerns OV90. The description is as above. As to conditions: Gynecologic cancer cell panel viability, ATPlite luminescence, 48 h; series mostly up to 57.5 µM. The procedure, abridged: as §1
The test system of another test is Tov-21-G. The description is as above. As to conditions: Gynecologic cancer cell panel viability, ATPlite luminescence, 48 h; series mostly up to 57.5 µM. In short, it runs like this: as §1
In a further test the test system is Tov112D. The test is described as above. Conditions: Gynecologic cancer cell panel viability, ATPlite luminescence, 48 h; series mostly up to 57.5 µM. The procedure, abridged: as §1
A short description of test [10]: qHTS drug screen for cell cycle checkpoint inhibitors in PARPi-resistant BRCA-mutant ovarian cancer cell lines. (AID 1963452; calls by dose curve). Conditions: PEO1/OlaR viability, CellTiter-Glo luminescence, 96 h, stronger effect = lower value. In short, it runs like this: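 PEO1, PEO4 and PEO1/OlaR ovarian cancer cells, 600 per well, exposed 96 h at 37C to a dilution series. Viability read by CellTiter-Glo luminescence, normalized to DMSO and empty wells; activity summarized as Z-AUC.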

The test system of a further test is HaCat. Nature of the test: Cytotoxic Profiling of Annotated Libraries Using Quantitative High-Throughput Screening (AID 1296008). Note: % is set by controls: 0 for no effect and ±100 for the full control effect; nearly all actives have a fitted effect of over 60% in size. As to conditions: Five cell lines viability, CellTiter-Glo ATP luminescence, 48-72 h; max response: stronger effect = lower value. The procedure, abridged:
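Cytotoxicity was measured as CellTiter-Glo ATP luminescence, read after 10 min at room temperature. Compound treatment of the cells lasted 48 or 72 hr at 37 degrees Celsius in a qHTS format.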

[11] abbreviates: measured here: PEO1 parental Z-AUC.

Calcium and integrin-binding protein 1 (Homo sapiens), sequence (Q99828 whole entry, looked up): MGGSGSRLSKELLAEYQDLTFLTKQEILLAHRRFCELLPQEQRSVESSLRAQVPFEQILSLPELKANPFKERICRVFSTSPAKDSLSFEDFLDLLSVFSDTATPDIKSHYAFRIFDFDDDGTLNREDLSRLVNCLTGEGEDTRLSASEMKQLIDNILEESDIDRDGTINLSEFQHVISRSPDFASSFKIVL
Phospholipid hydroperoxide glutathione peroxidase GPX4 (Homo sapiens), sequence (P36969 whole entry, looked up): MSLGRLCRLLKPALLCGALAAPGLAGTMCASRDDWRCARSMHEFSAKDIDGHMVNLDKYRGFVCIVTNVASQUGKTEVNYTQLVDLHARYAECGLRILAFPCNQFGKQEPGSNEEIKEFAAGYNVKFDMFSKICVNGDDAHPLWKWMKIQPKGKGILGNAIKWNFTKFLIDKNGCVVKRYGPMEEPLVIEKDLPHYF

In the case of `COc1ccc(NS(=O)(=O)c2sc3ccc(Cl)cc3c2C)cc1N1CCNCC1`, the Potency entry in test [1], in test [5], in test [6], in [7], in test [8] and in test [9] was “inactive” each time. Besides, the Potency entry in the test on C33A, in the test on CASKI, in the test with Es-2, in the test with HeLa, with Hek293T and in the test on JEG-3 was “inactive” each time. Moreover, the Potency result in the test on OV90, in the test on Tov-21-G and with Tov112D was “inactive” in each case. Further, the outcome in [2] was inactive. Also, the Potency is 20.5 µM (active) in test [3] and 12.9 µM (active) in test [4].

Consider `Cc1cc(CS(=O)(=O)c2ccccc2)cc(OCc2ccc(CN3CCC[C@@H]3CO)cc2)c1`, for which the Potency entry in test [1], in test [5], in test [6], in test [7], in test [8] and in [9] was “inactive” each time. In addition, the Potency result in the test on CASKI, in the test on Es-2 and with HeLa was “inactive” in each case. Moreover, the result in [2] was inactive. Further, the Potency in test [3] is 12.9 µM (active) and 16.6 µM (active); in test [4], 18.3 µM (active) and 14.8 µM (active); in the test with OV90, 25.1 µM (active). Further, the Z-AUC in test [10] was 0.153 (inactive); in test [10] (setting [11]), 0.253; in test [10] (measured here: PEO4 Z-AUC) it was 0.0408.

Regarding `CCS(=O)(=O)N(Cc1cccnc1)c1cccc(-c2ccc(C#N)cc2)c1`, the Potency entry in [1], in test [5], in test [6], in [7], in [8] and in [9] was “inactive” throughout. For the same compound, the Potency result in the test on C33A, with CASKI, with Es-2, in the test on HeLa, in the test with Hek293T and in the test with JEG-3 was “inactive” each time. Also, the Potency entry in the test with Tov112D is “inactive”. In addition, the outcome in test [2] was inactive. The Potency in test [3] was 16.3 µM (active); in test [4], 20.5 µM (active).

As for `CC(=O)C1=C(O)C2c3c[nH]c4cccc(c34)CC2C(C)(C)N(C)C1=O` (stereo not drawn), the Potency result (in [1]; in [6]; in [7]; with HeLa; in the test on Hek293T; with JEG-3) was “inactive” throughout. The Potency entry with OV90, in the test on Tov-21-G and with Tov112D was “inactive” throughout. Further, the result in test [2] was inactive. The results for the Potency in test [3] and in test [4] were 18.3 µM (active) and 14.5 µM (active), respectively. Also, in the test with HaCat, the max response was -23.8% (inactive).

For `COCCNCc1ccc(-c2cc3nccc(Oc4ccc(NC(=S)NC(=O)Cc5ccc(F)cc5)cc4F)c3s2)nc1`, the Potency entry in test [1], in test [5], in [6], in test [7], in [8] and in test [9] was “inactive” throughout. The Potency result with CASKI, with JEG-3 and in the test on Tov-21-G was “inactive” each time. Also, the outcome in test [2] was inactive. Moreover, the Potency in [3] was 2.9 µM (active); in test [4], 3.25 µM (active) and 2.35 µM (active). The Z-AUC in [10] is 0.225 (inactive); in test [10] (setting [11]), -0.316; in test [10] (measured here: PEO4 Z-AUC) it was 0.00247.

For `N#C[C@@H]1C[C@@H]2C[C@@H]2N1C(=O)[C@@H](N)C12CC3CC(CC(O)(C3)C1)C2`, the Potency entry in test [1], in test [3], in test [4], in [5], in test [6] and in test [7] was “inactive” each time. Moreover, the Potency entry (in test [9]; in the test on C33A; with CASKI; with Es-2; with HeLa; in the test with Hek293T) was “inactive” throughout. For the same compound, the Potency result in the test on JEG-3, with OV90, with Tov-21-G and with Tov112D was “inactive” throughout. Besides, the outcome in test [2] was inactive. Also, the Z-AUC in test [10] was -0.557 (inactive); in test [10] (setting [11]) it was 0.593; in [10] (measured here: PEO4 Z-AUC) it was -0.565.

Source of the values: PubChem BioAssay (NCATS).
